Screening data (PubChem)
Only some compounds are listed: those with a hit (about 1.3% of all), similar ones and a draw of the others.
AmpC detergent: AmpC beta-lactamase inhibition with detergent present | AmpC hydrolysis of nitrocefin, absorbance 480 nm, 0.01% Triton | 0.041% of 370,000 active | P00811 | Potency, µM (top dose mostly 114 µM), for inactives: top-dose activity change, negative = inhibition, most hits filed as inhibitors | AID 485294;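 note: 0% = no-compound wells and -100% = no-enzyme wells; nearly all actives have a fitted effect of over 25% in size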
Target sequence (P00811 whole entry, looked up): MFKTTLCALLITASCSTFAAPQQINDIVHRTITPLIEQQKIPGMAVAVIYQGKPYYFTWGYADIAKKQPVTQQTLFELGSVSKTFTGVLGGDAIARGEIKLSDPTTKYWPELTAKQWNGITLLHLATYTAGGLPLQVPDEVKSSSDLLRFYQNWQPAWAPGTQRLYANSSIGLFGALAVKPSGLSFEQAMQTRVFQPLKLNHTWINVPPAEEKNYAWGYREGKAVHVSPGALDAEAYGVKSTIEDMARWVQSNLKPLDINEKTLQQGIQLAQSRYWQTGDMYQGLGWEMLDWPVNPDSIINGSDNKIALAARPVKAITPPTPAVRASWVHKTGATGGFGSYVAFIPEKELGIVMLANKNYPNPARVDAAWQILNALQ
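AmpC (5.3 nM in the dispensed reagent) in 20 mM phosphate pH 7.0 with 0.01% (detergent screen) or 0.0001% Triton X-100 was preincubated with compounds for 15 min at room temperature. Nitrocefin was then added from an 800 uM solution, and hydrolysis was followed at 480 nm.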
VACV Venus inh: vaccinia inhibition (Venus reporter). Vaccinia virus Venus reporter expression, fluorescence. Potency, µM (highest dose often 36.5 µM), without a hit: at the highest dose activity change, negative = inhibition, most hits filed as inhibitors. 0.46% of 330,000 active. AID 720580; calls by dose curve; tested in A549 cells; note: % is set by controls: 0 for no effect and ±100 for the full control effect; nearly all actives have a fitted effect of over 30% in size
Vaccinia mCherry: inhibitors of vaccinia virus infection (mCherry reporter signal); Vaccinia virus mCherry reporter infection, fluorescence; Potency, µM (doses to about 36.5 µM), without a hit: top-dose activity change, negative = inhibition, usual class: inhibitors; 0.63% of 310,000 active; AID 720579; calls by dose curve; tested in A549 cells; note: % is set by controls: 0 for no effect and ±100 for the full control effect; nearly all actives have a fitted effect of over 35% in size
SARS PLpro yeast: blocks SARS-CoV papain-like protease in a yeast assay; S. cerevisiae expressing SARS-CoV PLpro, growth rescue; Potency, µM (highest dose often 32.9 µM), for inactives: at the top dose activity, positive = growth rescue, most hits filed as activators; 0.19% of 330,000 active; AID 485353; calls by dose curve; note: 0% is about no effect; nearly all actives have a fitted effect of over 55% in size
AmpC no deterg: inhibitors of E. coli AmpC beta-lactamase without detergent | Potency, µM (highest dose often 57.1 µM), for the others: top-dose activity change, negative = inhibition, hits mostly inhibitors | P00811 | AmpC nitrocefin hydrolysis, absorbance 480 nm, 0.0001% Triton | 0.52% of 330,000 active;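 note: plate controls were no compound for no effect and no enzyme for full effect; nearly all actives have a fitted effect of over 20% in size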
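AmpC (5.3 nM in the dispensed reagent) in 20 mM phosphate pH 7.0 with 0.01% (detergent screen) or 0.0001% Triton X-100 was preincubated with compounds for 15 min at room temperature. Nitrocefin was then added from an 800 uM solution, and hydrolysis was followed at 480 nm.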
Numbers without * were called inactive; i = inactive; ? = inconclusive; nt = no result shown; ! = a repeat was not active; [ ] = dose if it differs, or a comment. Unless noted, calls come from the whole dose curve; as a rule, active = well fitted curve in the direction sought with a large enough effect; inconclusive = small, poorly fitted or top-dose-only effect, or another doubt; inactive = no such curve, though single readings can be large; an effect the other way counts as inactive or inconclusive. Potency is the fitted concentration of half-maximal effect.

SMILES	AmpC detergent	VACV Venus inh	Vaccinia mCherry	SARS PLpro yeast	AmpC no deterg
CC(=O)NC(NC(=S)Nc1ccc(N=Nc2ccccc2)cc1)C(Cl)(Cl)Cl (configuration not stated)	3%	14µM*	13µM*	-3%	-30%
COc1c2c(cc3c1OCO3)C13C=CC(OC)CC1N(C2)CC3O (configuration not stated)	nt	-17%	-13%	nt	nt
Cc1ccc(Cl)cc1-n1ncc2c(Nc3cccc(C)c3C)ncnc21	2%	-20%	-15%	nt	nt
COc1ccc(CNC(=O)c2ccc(-c3nc(CSc4ccc(C)cc4)c(C)o3)cc2)cc1OC	-4%	3%	-5%	nt	nt
CC(=O)c1c(C)oc2c1C(=O)c1ccccc1C2=O	-8%	-2%	-15%	26%	-9%
CCS(=O)(=O)c1ccc2oc(SCC(=O)NCCc3ccccc3)nc2c1	-11%	?	13µM*	-1%	0%[2.29 µM]
Cc1ccc(NC(=O)NNC(=O)c2cc3ccccc3cc2O)cc1	-1%	nt	nt	0%	10µM*
CCOc1cccc(CNCCO)c1OCc1ccc(Cl)cc1Cl	?	?	?	9%	32%
Cc1cc(C)c2c(=O)n(CC(=O)Nc3cccc(F)c3)sc2n1	79µM*	nt	nt	-5%	?
O=C1N[C@@H](Cc2ccccc2)C(=O)N2CCC[C@@H]12	?	-6%	i	1%	-16%
CCN(CC)CCN1C(=O)c2ccccc2NC1c1ccc(OC)c(COc2ccc(NC(C)=O)cc2)c1 (configuration not stated)	nt	-6%	30%	nt	nt
CC(C)(C)C(=O)Cn1c(=N)n(Cc2ccccc2)c2ccccc21	-3%	?	8.9µM*	-51%	-2%
COC(=O)c1ccccc1NC1=C/C(=N\S(=O)(=O)c2ccc(C(=O)O)cc2)c2ccccc2C1=O	-6%	?	25µM*	-10%	-40%
CC1CC(C)CC(C)C(O)C(C#N)=CC=CCC(C2CCCC2C(=O)O)OC(=O)CC(O)C(C)C1 (configuration not stated)	nt	1.1µM*	?	nt	nt
O=C(N/N=C/c1ccc(Br)s1)c1c[nH]c2ccccc12	-7%	-25%	-11%	-25%	25µM*
CC(C)(C)C1CCC2(CC1)Nc1cccc3cccc(c13)N2	?	-6%	-4%	-11%	13µM*
Cc1[nH]n(-c2ccccc2)c(=O)c1/C=N/NC(=O)COc1ccccc1[N+](=O)[O-]	-7%	nt	nt	14µM*	-31%
O=C(NCCCN1CCCC1=O)c1ccc2c(c1)NC(=O)c1ccccc1S2	?	-9%	-9%	3%	-4%
Cc1ccc(C(=O)N2CCOc3ccc(CN4CCN(Cc5ccccn5)CC4)cc3C2)cc1	nt	-3%	-6%	nt	nt
Cc1ccc(S(=O)(=O)NCc2nc3cccnc3n2Cc2ccccc2Cl)c(C)c1	0%	-23%	-18%	nt	nt
CC1CCCC(C)N1c1nnc(NC(=O)Cn2c(=O)oc3ccccc32)s1 (configuration not stated)	0%	-9%	?	19%	10µM*
CCOc1ccc(Oc2ccc(S(=O)(=O)N3CCOCC3)cc2N)cc1	-10%	nt	nt	-3%	11%
CCOC(=O)c1c(NC(=O)C2=C(C)NC(=S)NC2c2ccc(CC)cc2)sc(C)c1C (configuration not stated)	-11%	nt	nt	5%	13µM*
CC(C)N(C(=O)COC(=O)c1ccc(O)cc1)C(C)C	-2%	-10%	nt	0%	4µM*
COc1cc(NC(=O)c2cccc(C)c2)ccc1NC(=O)c1cc2ccccc2o1	3%	8.9µM*	?	0%	-1%
SMILES	AmpC detergent	VACV Venus inh	Vaccinia mCherry	SARS PLpro yeast	AmpC no deterg
CCC1(C2CCN(Cc3cccc(Cl)c3)CC2)NC(=O)N(CC2COc3ccccc3O2)C1=O (configuration not stated)	nt	-17%	-21%	nt	nt
COc1ccc(-c2cc(C(F)(F)F)n3nc(C(=O)Nc4cc(Cl)cc(Cl)c4)cc3n2)cc1	0%	-11%	-7%	nt	nt
COc1ccc(S[C@@H]2C[C@@H](C(=O)Nc3ccc4nccnc4c3)N(C3Cc4ccccc4C3)C2)cc1	nt	-1%	-12%	nt	nt
COc1cccc(/C=N/NC(=O)COc2cccc3cccnc23)c1O	-11%	-25%	13µM*	0%	-25%
CCn1c(-c2cccnc2)nc2cc(NC(=O)COC)cc(C(=O)N3CC[C@@H]4CCCC[C@H]4C3)c21	nt	-6%	-15%	nt	nt
CCn1c2ccccc2c2cc(CN3CCN(Cc4ccc(Br)cc4)CC3)ccc21	-1%	?	?	nt	nt
Cc1ccc2c(c1)CN(CCNC(=O)C(C)Oc1ccccc1)CC(C)O2 (configuration not stated)	nt	-3%	-13%	nt	nt
N=c1c2c(-c3ccccc3)c(-c3ccccc3)n(Cc3ccccc3)c2ncn1CCCn1ccnc1	-3%	14µM*	nt	4%	141%
Cc1nn(CC(=O)N/N=C/c2cccs2)c(C)c1[N+](=O)[O-]	2%	-9%	-9%	0%	0%
COC(=O)c1c(NC(=O)c2ccc([N+](=O)[O-])o2)sc2c1CCN(C(C)C)C2	?	14µM*	?	-12%	23%
COC(=O)c1cc(NC(=O)C2COc3ccccc3O2)cc(C(=O)OC)c1 (configuration not stated)	3%	nt	nt	-6%	0.22µM*
CCOC(=O)[C@]12CCC=C1N(Cc1ccccc1)C(=O)[C@H](CC(=O)NCC1CCCCC1)C2	nt	-12%	i	nt	nt
CC(C)c1ccc(/C=C/C(=O)Nc2nc3ccc([N+](=O)[O-])cc3s2)cc1	-4%	nt	nt	-1%	-28%
CC(OC(=O)c1ccc(NC(=O)CC#N)cc1)C(=O)Nc1nc(-c2ccccc2)cs1 (configuration not stated)	?	-5%	?	-3%	-49%
NC(=S)N/N=C1\CCOc2ccc(F)cc21	-5%	0.89µM*	1.8µM*	-1%	-16%
COc1ccccc1CN(Cc1cc2cc(C)ccc2[nH]c1=O)Cc1nnnn1Cc1ccco1	-14%	?	nt	-3%	-10%
CCc1cc2ccccc2nc1SCC(=O)Nc1cc(OC)c(OC)cc1C(=O)O	0%	-17%	-9%	21%	8.9µM*
OC(c1cc(-c2ccc(C(F)(F)F)cc2)nc(C(F)(F)F)c1)C1CCCCN1 (configuration not stated)	-3%	11µM*	?	1%	87%
CC(C)(CNC(=O)c1cnn(-c2nccc(-c3cccs3)n2)c1C1CC1)N1CCOCC1	nt	-8%	-11%	nt	nt
O=C1C=CC2(C=C1)O[C@H](Cc1ccccc1)[C@@H](Cc1ccccc1)O2	nt	22µM*	10µM*	nt	nt
O=C(NCCc1ccccc1)c1ccc2nc(-c3ccco3)c(-c3ccco3)nc2c1	-9%	nt	nt	-3%	16µM*
O=C(/C=C\c1ccco1)c1ccc(NC(=O)c2ccco2)cc1	2%	-20%	-2%	-3%	6.3µM*
CCOC(=O)c1cccc(NC2c3ccccc3C(=O)N2Cc2ccco2)c1 (configuration not stated)	?	-8%	?	-5%	0.89µM*
O=[N+]([O-])c1cc([N+](=O)[O-])c(Oc2cccc3ccccc23)cc1NN1CCCCC1	nt	-20%	-4%	nt	nt
